# Measurements: PubChem BioAssay (NCI)
# This is part of a sample that, as a whole, favours compounds with a hit. Of some 83,000 tested, about 20% had one in any assay.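 Growth was measured after 48 h exposure to one concentration of compound in 96-well plates. Values under 10 count as active.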 Unmarked numbers belong to inactive results. Activity calls are given as the source filed them.
# Legend:
# Test in all cases: NCI-60 one-dose screen, 48 h (100 = growth as untreated, 0 = no growth, -100 = all killed)
# Conditions in all cases: 10 µM unless noted
# T-47D breast = system: T-47D breast
# BT-549 breast = system: BT-549 breast
# MDA-MB-435 melanoma = system: MDA-MB-435 melanoma
# SW-620 colon = system: SW-620 colon
# MCF7 breast = system: MCF7 breast
# HCT-116 colon = system: HCT-116 colon
# KM12 colon = system: KM12 colon
# HCC-2998 colon = system: HCC-2998 colon
Compound,growth (T-47D breast),growth (BT-549 breast),growth (MDA-MB-435 melanoma),growth (SW-620 colon),growth (MCF7 breast),growth (HCT-116 colon),growth (KM12 colon),growth (HCC-2998 colon)
COc1ccc(CNC(=O)c2c(C)n([O-])c3ccc(OC)cc3[n+]2=O)cc1,115%,83.5%,115%,107%,101%,106%,97.1%,
CC(C)OP(=O)(OC(C)C)c1ncc(-c2ccc(C(F)(F)F)cc2)c(NC2CCCCCC2)n1,-13.8% [33.3 µM] (active),-95% [33.3 µM] (active),-75.2% [33.3 µM] (active),-52.7% [33.3 µM] (active),0.217% [33.3 µM] (active),-93.4% [33.3 µM] (active),-95.8% [33.3 µM] (active),
CC[C@@H](C)/C=C(C)/C=C/C(O)=C1\C(=O)N[C@@H](Cc2ccc(OC(=O)[C@@](OC)(c3ccccc3)C(F)(F)F)cc2)C1=O,113%,88.8%,101%,96.7%,99.8%,91%,91.1%,
CCCCCCCCCCCCCCCCCC1=NC(C)(CO)CO1 (stereo not given),87.7%,92.9%,103%,108%,121%,105%,102%,
C=C(CN1CCc2c([nH]c3ccccc23)C1)c1ccc(C(=O)Nc2ccon2)cc1,22.8%,55.4%,101%,102%,87.7%,91.9%,141%,
NC(=N\N=C/Cc1ccccc1)/C(N)=N\N=C\Cc1ccccc1,91.7%,104%,107%,104%,101%,108%,104%,
O=C1/C=C/[C@@H](O)[C@@H]2C[C@@H](O)C[C@H]2/C=C/CCC[C@H](CO)O1,32.5%,20.1%,18.5%,10.5%,-2.04% (active),2.08% (active),2.96% (active),
O=C(CNC(=O)c1cccc2ccccc12)Nc1ccccc1Oc1ccc(O)cc1,36.5% [5 µM],58.5% [5 µM],-16.1% [5 µM] (active),28.9% [5 µM],27.1% [5 µM],15.9% [5 µM],30.1% [5 µM],
O=C(Nc1ccccc1OC(=O)c1ccccc1)c1ccccc1,67%,72.7%,104%,23.6%,27.2%,9.26% (active),25.7%,
c1ccc(CN=C(NCc2ccccc2)NCc2ccccc2)cc1,26.3%,82.2%,66.9%,77.3%,36.5%,46.4%,62.6%,
CCCCCCCCCCCCCCCCNC(=O)Nc1ccc2ccccc2c1,108%,97.4%,103%,94.2%,94.5%,101%,111%,
Cn1c(=O)c2[nH]c(=S)n(Cc3ccccc3)c2n(C)c1=O,98.8%,106%,119%,100%,101%,98.2%,109%,
CC(=O)OCC(=O)[C@@]1(O)CC[C@H]2[C@@H]3CCC4=CC(=O)CC[C@]4(C)[C@@]3(F)[C@@H](O)C[C@@]21C,109%,103%,115%,98.3%,87.3%,106%,109%,
CC(NC(=O)Oc1cccc2ccccc12)c1ccccc1 (stereo not given),92.7%,106%,102%,98.6%,87.8%,105%,99.8%,
ICCC(c1ccccc1)(c1ccccc1)c1ccccc1,39.2%,54.6%,35.9%,80.7%,35.1%,33.2%,57.7%,
Cc1cc(C)c2c(N)c3cccc(C)c3nc2n1,-3.39% (active),0.0119% (active),2.84% (active),-1.92% (active),6.02% (active),-39.4% (active),6.37% (active),
COc1ccc(-c2cnc(SCC(=O)Nc3ccc(-c4nc5ccccc5s4)cc3)n2-c2ccc(OC)cc2)cc1,93.1%,108%,114%,110%,47.4%,107%,113%,
O=C(Nc1ccccc1)c1cc(-n2cnc([N+](=O)[O-])c2)cc(-n2cnc([N+](=O)[O-])c2)n1,107%,113%,122%,99.7%,116%,103%,94.1%,
Cc1sc2nc3c4ccccc4c(NCCCN(C)C)nn3c(=O)c2c1C,85.2%,66.7%,24.8%,-43.7% (active),23.8%,36.1%,31.5%,
CCOC(=O)OCC(=O)[C@@]1(O)CC[C@H]2[C@@H]3CCC4=CC(=O)CC[C@]4(C)[C@H]3[C@@H](O)C[C@@]21C,91.4%,101%,111%,98.3%,94.9%,98.3%,106%,
CCCCN=C(N)c1ccc(OCCSCCOc2ccc(C(N)=NCCCC)cc2)cc1,26.3%,-3.76% (active),35.5%,57.5%,29.1%,41.5%,27%,
O=C(NC1CCCCC1)c1ccc(Nc2ncnc3c2cnn3-c2ccccc2)cc1,76.8%,59.8%,81.2%,72.9%,82.8%,37.6%,88.5%,
CCSCC1CC(O)(c2ccccc2)C(c2ccccc2)C(c2ccc(Cl)cc2)O1 (stereo not given),-7.67% (active),1.88% (active),-17.3% (active),1.98% (active),0.0329% (active),1.69% (active),-31.2% (active),
Oc1ccccc1/C=N/N1CCCCCC1,102%,97.9%,99.9%,108%,83.8%,102%,103%,
CC(=O)OC1Oc2cc(C)c(C)cc2-c2oc(=O)c(-c3ccccc3)cc21 (stereo not given),43.8%,24.9%,,16.3%,10.9%,14%,7.26% (active),41.4%
COc1ccccc1NC(=O)c1sc2nc3c(cc2c1N)C(=O)CCC3,87.3%,63.1%,,60.2%,59%,75.5%,53.4%,75.5%
CCSc1ncc(Br)c(Sc2nc(N)nc3nc[nH]c23)n1,29.9%,65.3%,37.7%,91.4%,47%,36.8%,79%,
O=C1Nc2ccc(C(=O)O)c(O)c2C1=O,106%,106%,,104%,104%,108%,106%,117%
NS(=O)(=O)N(c1cc(C(F)(F)F)cc(C(F)(F)F)c1)C1CCN(Cc2ccc(C(F)(F)F)cc2)CC1,29.5%,37.4%,,19.9%,9.31% (active),2.21% (active),12.9%,3.6% (active)
O=CNc1ccc2c(c1)Cc1cc([N+](=O)[O-])ccc1-2,29.1%,16.5%,-27.9% (active),32.4%,16.3%,11.7%,13.9%,
